TLR9-MyD88 inh – TLR9-MyD88 interaction inhibition | AID 504734 | inhibition, % at 4.98 µM | CHO BLA complementation TLR9-MyD88, CCF4 FRET ratio | Q9NR96+Q99836 | 0.21% of 340,000 active;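 active = inhibition above the mean over all tested compounds plus 3 SD, cut at about 21% in these data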
Myeloid diff MLP – myeloid differentiation induction; 1% of 360,000 active; AID 624256; calls only at 10 µM; ER-HoxA9 myeloid progenitors, lysozyme-GFP differentiation, flow cytometry;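 active = normalized GFP-positive differentiation at or above the plate's own cutoff, the solvent-only control mean plus 3 SD; inconclusive = no clear call, values can overlap the other calls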;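 note: cells exposed to compound for four days before flow analysis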
NOD2-RIPK2 inh – blocks binding of human NOD2 to RIPK2; O43353; CHO BLA complementation NOD2-RIPK2, CCF4 ratio; inhibition, % at 4.98 µM; 0.38% of 360,000 active; AID 624267; in the data active = inhibition above about 21%
TLR4 MyD88 comp – inhibitors of human TLR4-MyD88 binding; O00206+Q99836; 0.18% of 200,000 active; AID 861; HeLa CL3-4 TLR4/MyD88 BLA complementation, FRET ratio; inhibition, % at 8.4 µM; in the data active = inhibition above about 25%
NOD2-RIPK2 conf – confirmation of human NOD2-RIPK2 interaction inhibitors. inhibition, % at 4.98 µM. 70% of 1,200 active. shares compounds with NOD2-RIPK2 inh. CHO cells, NOD2-RIPK2 BLA complementation, CCF4 FRET. AID 624370;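 active = mean inhibition across replicates above a set limit taken from the earlier primary screen, cut at about 21% in these data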
NOD2 BLA counter – NOD2-RIPK2 counterscreen BLA reporter activity. CHO BLA reporter, CCF4 FRET ratio. 57% of 1,200 active. AID 624371. shares compounds with NOD2-RIPK2 inh. inhibition, % at 4.98 µM;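 active = mean inhibition above the low-control mean inhibition plus three low-control SD, cut at about 11% in these data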
Hits are given with their value; – = inactive; ? = inconclusive; · = not tested or not shown. In the library only some 1.5% were active in any assay of this set; here they are far more common.

SMILES | TLR9-MyD88 inh | Myeloid diff MLP | NOD2-RIPK2 inh | TLR4 MyD88 comp | NOD2-RIPK2 conf | NOD2 BLA counter
O=C(O)c1sccc1S(=O)(=O)c1ccccc1 | – | – | – | – | · | ·
O=C(Nc1cccc(O)c1)c1cc2nc(-c3ccccc3)cc(-c3ccccc3)n2n1 | – | – | 22 | – | – | 11
CCOC(=O)C(C)N1C(=O)S/C(=C\c2ccc(-c3ccccc3C(=O)O)o2)C1=O (stereo not given) | – | – | 23 | · | – | 21
NC(c1csc(Nc2ccc(C(F)(F)F)cn2)n1)C1CCCCC1 (stereo not given) | · | – | – | · | · | ·
COc1cccc(OC)c1C(=O)NC(=S)Nc1ccc2oc(-c3ccncc3)nc2c1 | – | – | 64 | – | – | –
CCc1cccc(CC)c1N1C(=O)C2=C(SCCCS2)C1=O | – | – | 40 | · | 35 | 38
CCOc1cc(OCC)cc(C(=O)NCCN2CCC(n3c(=O)[nH]c4ccccc43)CC2)c1 | · | – | – | · | · | ·
C=C1C(=O)C23CCC4C(C)(C(=O)OC)CCCC4(C)C2CCC1(O)C3 (stereo not given) | – | · | 79 | · | 88 | 21
COc1ccc(CCN2C(=O)COc3ccccc3C2C(=O)NC(C)(C)C)cc1OC (stereo not given) | · | – | – | · | · | ·
COc1ccc2cc(C3CC=C(CO)CN3S(=O)(=O)c3ccccc3[N+](=O)[O-])n(C(=O)OC(C)(C)C)c2c1 (stereo not given) | · | – | – | · | · | ·
CC1OC2CC(=O)OC2C2=C1C(=O)c1c(O)cccc1C2=O (stereo not given) | · | – | 70 | · | 77 | –
COCC(=O)O[C@]1(CCN(C)CCCc2nc3ccccc3[nH]2)CCc2cc(F)ccc2[C@@H]1C(C)C | – | ? | 25 | · | – | –
Cc1ccc(S(=O)(=O)N2[C@@H](CO)CO[C@H]2CC(=O)c2ccc(F)cc2)cc1 | · | – | – | · | · | ·
Cc1ccc(C)c(C(Nc2ccccc2)c2ccc3ccc(C)nc3c2O)c1 (stereo not given) | · | – | – | · | · | ·
N#CC(=C1C=CC(=NO)C(Cl)=C1)c1ccc(Cl)cc1 | – | – | 42 | · | 26 | 23
COc1cc2ccc(=O)oc2cc1O | – | – | 30 | · | – | 39
CCc1cc(SC#N)cc(C)c1NC(=O)CCl | – | – | 24 | – | 25 | –
Cn1ncc2cc3c(Nc4ccc(Cl)cc4)cccc3nc21 | · | – | – | · | · | ·
OC[C@@H]1CN(Cc2ccc(-c3ccccc3)cc2)C[C@H](n2cnc3c(NCc4ccncc4)ncnc32)O1 | · | – | – | · | · | ·
CC1Sc2ccc(C(=O)N(CCc3ccccc3)Cc3ccccc3)cc2NC1=O (stereo not given) | – | – | – | · | · | ·
Cc1nnc(NC(=O)c2nc(S(=O)(=O)Cc3ccccc3)ncc2Cl)s1 | – | – | – | · | · | ·
CCOC(=O)C[C@@H]1OC[C@H](Cc2ccccc2)N1S(=O)(=O)c1ccc(C)cc1 | · | – | – | · | · | ·
C=CCn1c(CSc2ccccc2[N+](=O)[O-])n[nH]c1=S | – | – | – | · | · | ·
Fc1ccc(-c2nc3ccc(Cl)cn3c2Cc2cccc(F)c2)cc1 | · | – | – | · | · | ·
CCCCN(C)CC(O)Cn1cc(/C=C/C(=O)c2ccc(C)cc2)c2ccccc21 (stereo not given) | – | ? | 32 | · | 44 | 41
SMILES | TLR9-MyD88 inh | Myeloid diff MLP | NOD2-RIPK2 inh | TLR4 MyD88 comp | NOD2-RIPK2 conf | NOD2 BLA counter
COc1cc(CC(=O)NCC(C)(C)N2CCOCC2)cc(OC)c1OC | – | – | 38 | · | – | –
CCCCNC(=O)c1nc(-c2cnc(C)cn2)oc1-c1ccc(Cl)cc1 | · | – | – | · | · | ·
CC(=O)Nc1ccc(-c2ccnc3c2CC(C(=O)NCc2ccco2)O3)cc1 (stereo not given) | · | ? | – | · | · | ·
COc1cccc(C(O)c2nc(-c3cncnc3)cs2)c1 (stereo not given) | · | – | – | · | · | ·
O=S(=O)(c1cccs1)N1CCN(CC(O)COC2CCCc3ccccc32)CC1 (stereo not given) | – | – | – | – | · | ·
C=C1C(=O)OC2CC1C(O)CC(C)=CCCC(C)=CC(O)CC2C (stereo not given) | – | · | 23 | · | – | 13
C=C1C(=O)[C@]23C[C@H]1CCC2[C@@]1(C)C(C[C@@H]3O)[C@](C)(C(=O)OC)CC[C@@H]1OC(C)=O (stereo not given in full) | · | ? | 93 | · | 93 | 22
COC(=O)Nc1ccc(SCC(=O)c2cccc([N+](=O)[O-])c2)cc1 | – | – | 22 | · | – | –
CCc1nc2ccc(C(=O)NCCCn3ccnc3)cn2c1N(C)CCCc1ccccc1 | · | – | – | · | · | ·
CC1CC(C)CN(c2ncc3c(n2)CC(c2ccccc2Cl)CC3=O)C1 (stereo not given) | – | – | – | – | · | ·
C[C@H]1[C@@H](Cc2cc(Cl)cc(Cl)c2)N(c2ccccc2)c2ccccc2CN1Cc1ccccc1 | · | – | – | · | · | ·
Cc1cc(SC#N)cc(C)c1NC(=O)CCl | – | ? | 31 | – | 28 | –
COc1ccc(OCCN2CCC(C(=O)NC(c3ccc(C)cc3)c3ccccn3)CC2)cc1 (stereo not given) | · | – | 21 | · | – | –
O=c1oc2ccccc2cc1-c1nc(-c2cccs2)cs1 | – | – | 32 | – | 43 | 51
CC(=O)Nc1ccc(-c2ccnc3c2CC(C)(C(=O)Nc2ccc(Cl)cc2)O3)cc1 (stereo not given) | · | – | 21 | · | – | –
O=S(=O)(c1cccs1)N1CCN(CC(O)COc2cccc(Br)c2)CC1 (stereo not given) | – | – | 22 | – | – | –
O=C(O)CC(C(=O)O)N1C(=O)/C(=C/c2ccc(-c3nc4ccccc4s3)o2)SC1=S (stereo not given) | – | – | – | – | · | ·
CN1CCN(c2ccc(S(=O)(=O)N3CCCCC3)cc2NC(=O)/C=C/c2ccc(Cl)c([N+](=O)[O-])c2)CC1 | – | – | 22 | · | 30 | –
C=C1C(=O)[C@]23C[C@H]1CC[C@H]2[C@]1(C)[C@@H](OC(C)=O)CC[C@@](C)(C(=O)OC)[C@H]1C[C@@H]3OC(C)=O | · | ? | 59 | · | 56 | –
OC[C@@H]1CN(Cc2ccc3c(c2)OCO3)C[C@H](n2cnc3c(NCc4ccncc4)ncnc32)O1 | · | – | – | · | · | ·
Cc1cc(/C=C2/SC(=S)N(c3ccc([N+](=O)[O-])cc3)C2=O)c(C)n1-c1cccnc1 | – | – | – | – | · | ·
Nc1c(S(=O)(=O)c2ccccc2)csc1C(=O)O | – | – | 44 | – | – | –
CC(OC(=O)Cc1ccsc1)C(=O)Nc1ccc(C(N)=O)cc1 (stereo not given) | – | – | – | · | · | ·
CC(=O)N1CCc2cc(S(=O)(=O)NCCC(=O)Nc3cc(C)cc(C)c3)ccc21 | – | – | – | – | · | ·
CCOC(=O)C1=CC[C@@H](c2ccccc2)N(S(=O)(=O)c2ccc(C)cc2)[C@H]1C#N | · | – | 44 | · | – | –

High-throughput results (PubChem)
